Source: PubChem BioAssay AID652040 (Broad Institute, 2013)
Results with a measured potency or affinity are listed apart. Values without a mark were called inactive.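 The calls were made as follows: active = falling luciferase signal whose fitted half-maximal concentration is at most twice the top tested dose; inconclusive = flat inhibition between 30 and 70% or a poor curve fit; inactive = the rest.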

assay: off-target signal loss in HeLa-CEM21 co-culture – HeLa F-luc CTL cells, cherry-picked, counter-screen for HIV-1 Env fusion inhibitor project, dose response (AID 652040); settings: HeLa-F-luc CTL cells with CEM21, firefly luciferase counterscreen; series mostly up to 35 µM; activity change, negative = inhibition: at the top concentration;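 also: 0% = median of neutral control wells and -100% = doxycycline 40 µg/mL wells; more negative values mean stronger loss of luciferase signal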

Going from `CCc1ccc(Nc2n[n+](-c3ccccc3)c(-c3c(Cl)cccc3Cl)s2)cc1` to `COc1ccccc1Oc1ccc(S(=O)(=O)NCc2ccccn2)cc1`, the “activity change, negative = inhibition” value rises from 9% to 16.7%.

Compared with `COc1ccc(C(=O)Nc2nc(-c3ccc(S(=O)(=O)N4CCOCC4)cc3)cs2)cc1`, `COCCCn1c(-c2ccc(S(=O)(=O)N3CCOCC3)cc2)csc1=Nc1ccccc1` is higher in “activity change, negative = inhibition” value: -15.8% for the first, 41.7% for the second.

Compared with `CSc1ncccc1C(=O)OCC(=O)Nc1ccc(C)c(S(=O)(=O)N2CCOCC2)c1`, `COC(=O)C1CCN(C(=O)COC(=O)c2cc(S(=O)(=O)N3CCOCC3)ccc2C)CC1` is higher in “activity change, negative = inhibition” value: 0.54% for the first, 6.75% for the second.

Going from `O=C(c1ccc(Cl)s1)N1CCN(c2nc3ccccc3s2)CC1` to `CC1CCCN(C(=O)c2ccc(S(=O)(=O)N3CCC(c4nc5ccccc5s4)CC3)cc2)C1` (stereo not given), the “activity change, negative = inhibition” value rises from -15.1% to 6.01%.

Going from `Cc1ccc(C(=O)NCc2ccccn2)cc1S(=O)(=O)N1CCCCC1` to `COc1ccc(S(=O)(=O)N2CCCCC2)cc1NC(=O)CCCOc1ccc(C)cc1`, the “activity change, negative = inhibition” value falls from 34.2% to 4.9%.

Compared with `CC(NNC(=S)N1CCCCCC1)c1ccc2ccccc2n1` (stereo not given), `CCN1CCN(S(=O)(=O)c2ccc(Cl)c(C(=O)Nc3ccccc3N3CCCC3)c2)CC1` is lower in “activity change, negative = inhibition” value: 112% for the first, 98.5% for the second.

Compared with `COc1ccccc1CN(C)C(=O)CN1CCN(C(=O)c2cccs2)CC1`, `N#Cc1ccc(CN2CCN(C(=O)CNC(=O)Cc3cccc4ccccc34)CC2)cc1` is higher in “activity change, negative = inhibition” value: 4.78% for the first, 18.8% for the second.

First: CC(=O)Nc1ccc(C(=O)OCC(=O)NC(=O)NCc2ccccc2)cc1
Second: O=C(NCc1ccccc1)c1ccc(C(=O)NCc2ccccc2)cc1
The “activity change, negative = inhibition” value of the first is higher: 0.966% for the first, -10.1% for the second.

First: c1ccc2c(c1)CCN(c1ncnc3c1[nH]c1ccccc13)C2
Second: COc1ccc2[nH]c3c(N4CCC(O)(c5cccc(C(F)(F)F)c5)CC4)ncnc3c2c1
The “activity change, negative = inhibition” value of the first is higher: 30.8% for the first, -52.1% for the second.

Compared with `CC1CCCCN1S(=O)(=O)c1ccc(C(=O)Nc2nnc(-c3cccs3)o2)cc1` (stereo not given), `O=S(=O)(NC1CC1)c1ccc(S(=O)(=O)N2CCCc3ccccc32)cc1` is higher in “activity change, negative = inhibition” value: -5.3% for the first, 9.61% for the second.

Going from `Nc1nonc1C(=O)NCCNCc1cc(Br)ccc1OCc1ccccc1F` to `Cc1onc(-c2ccccc2)c1C(=O)NC(=S)NNC(=O)c1ccc(O)cc1`, the “activity change, negative = inhibition” value falls from 101% to -0.417%.

Compared with `COC(=O)[C@@]1(Cc2ccc(F)cc2)[C@H]2c3cc(C(=O)N(C)C)n(CCO)c3C[C@H]2CN1C(=O)c1ccccc1`, `O=C(CNC(=O)c1cccc(-n2cccc2)c1)Nc1ccccc1Br` is lower in “activity change, negative = inhibition” value: 15% for the first, 14.5% for the second.

Going from `CCOC(=O)C1CCN(C(=O)c2ccc3c(c2)C(=O)N(c2ccccc2C)C3=O)CC1` to `COc1ccc(-c2nn(C)c(=O)c3ccccc23)cc1NC(=O)Cn1nc(C)c2ccccc2c1=O`, the “activity change, negative = inhibition” value falls from 3.39% to -17%.

Compared with `Clc1ccc(-c2noc(CSc3nnc(-c4ccncc4)n3-c3ccccc3)n2)cc1`, `O=C(Cc1ccc(Cl)cc1Cl)Nc1ccncc1` is lower in “activity change, negative = inhibition” value: 18.5% for the first, -6.32% for the second.

Compared with `CC(=O)c1c(C)[nH]c(C(=O)OCC(=O)Nc2ccc(Cl)c(S(=O)(=O)N(C)C)c2)c1C`, `CC(=O)c1c(C)[nH]c(C(=O)OCC(=O)Nc2c(C)cccc2C)c1C` is lower in “activity change, negative = inhibition” value: 13.9% for the first, -5.12% for the second.

First: COc1ccc(OC2C(=O)N(Cc3ccc4c(c3)OCO4)C2c2cccs2)cc1 (stereo not given)
Second: NC(=S)c1ccc(OCCCc2ccccc2)cc1
The “activity change, negative = inhibition” value of the first is higher: 55.8% for the first, 6.29% for the second.

Going from `Cc1cc(Nc2cccc(C(F)(F)F)c2)cc(=O)n1-c1cccc(C(F)(F)F)c1` to `COc1cc(CSc2nnnn2-c2ccc(C)cc2)cc(OC)c1OC`, the “activity change, negative = inhibition” value rises from 18.8% to 21.6%.

First: C#CCn1c(=O)c2c(ncn2C)n(C)c1=O
Second: CCNc1ncnc2c1cnn2C1CCCO1 (stereo not given)
The “activity change, negative = inhibition” value of the first is lower: -0.713% for the first, 21.7% for the second.

Going from `CC(C)OCCCNc1ncnc2c1[nH]c1ccccc12` to `Cc1cc(Cl)c(S(=O)(=O)N2CCCC2)cc1OCC(=O)NC1CCCCC1`, the “activity change, negative = inhibition” value rises from 7.69% to 36.3%.

With `Clc1ccc2c(c1)C1=C(C(c3ccncc3)O2)C(c2ccc(Br)cc2)n2ncnc2N1` (stereo not given) the “activity change, negative = inhibition” value was 53.7% [at 16 µM].

In the case of `COc1ccccc1N1CCN(Cc2ccc(O)c3ncccc23)CC1`, the activity change, negative = inhibition is reported as 166% [at 8 µM].
